Measured values as given in PubChem BioAssay (NCATS).
Inconclusive results are not listed. The source made the active and inactive calls. Calls follow the shape of the dose curve; as a rule, active = well fitted inhibition curve with a large enough effect; inconclusive = small, poorly fitted or top-dose-only effect; inactive = flat fitted curve, though single readings scatter.

system: HEK293; test: Cytotoxic Profiling of Annotated Libraries Using Quantitative High-Throughput Screening (AID 1296008); conditions: Five cell lines viability, CellTiter-Glo ATP luminescence, 48-72 h; max response: stronger effect = lower value; also: nearly all actives have a fitted effect of over 60% in size
Summary of the method: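 Cytotoxicity was measured as CellTiter-Glo ATP luminescence, read after 10 min at room temperature. Compound treatment of the cells lasted 48 or 72 hr at 37 degrees Celsius in a qHTS format.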
% is scaled to controls: 0 for no effect and ±100 for the full control effect; potency is read from the fitted curve at half-maximal effect.

| Compound | Potency | outcome | max response |
| --- | --- | --- | --- |
| CC1(C)CC(=O)C2=C(C1)NC(=S)NC2c1cccc(O)c1 (stereo not drawn) | 1160 nM (active) |  |  |
| COc1ccc([C@@]2(O)c3c(ccc(CC=C(C)C)c3O)NC(=O)[C@@H]2OC)cc1 |  | inactive |  |
| O=c1[nH]ccc2cc(OC3CCNCC3)ccc12 |  |  | -16.8% (inactive) |
| C[C@@H]1CCN(C(=O)N2CCCC2)C[C@@H]1N(C)c1ncnc2[nH]ccc12 |  |  | -16.9% (inactive) |
| C=C1C(=O)O[C@@H]2C/C(C)=C\C(=O)/C=C(\C)[C@@H](OC(=O)/C(C)=C\C)[C@H](O)[C@@H]12 | 1610 nM (active) |  |  |
| C[C@H]1[C@H](O)O[C@@H]2O[C@@]3(C)CC[C@H]4[C@H](C)CC[C@@H]1[C@@]24OO3 | 1840 nM (active) |  |  |
| COc1ccc(-c2cnc3ccc(NCc4ccc(S(N)(=O)=O)cc4)nn23)cc1OC |  |  | -0.271% (inactive) |
| CCN(CC)CCN(Cc1ccc(-c2ccc(C(F)(F)F)cc2)cc1)C(=O)Cn1c(SCc2ccc(F)cc2)nc(=O)c2c1CCC2 | 3660 nM (active) |  |  |
| C/C=C/c1ccc(O[C@@H]2O[C@H](CO)[C@@H](O)[C@H](O)[C@H]2O)c(OC)c1 | 11400 nM (active) |  |  |
| COCCN1CCN(Cc2ccc(-c3n[nH]c4c3C(=O)c3c(NC(=O)NN5CCOCC5)cccc3-4)cc2)CC1 | 206 nM (active) |  |  |
| Nc1nc2c(c(N3CCNCC3)n1)CCC1=C2[C@@H]2CCCC[C@@H]2O1 | 18400 nM (active) |  |  |
| C/C=C/C=C/C=C/C(=O)OC1C=C(C=O)C(O)(C(=O)O)C2(C)CCCC(C)(C)C12 (stereo not drawn) |  |  | 1.26% (inactive) |
| CCS(=O)(=O)N1CCN(c2ccc(Nc3ncc(C(N)=O)c(NC4CC4)n3)cc2)CC1 | 7310 nM (active) |  |  |
